Laboratory results reported in PubChem BioAssay.
Calls of active or inactive are those of the source.

Experiments:
[1] = small molecules captured by biotinylated probe aFSTL3 – biochemical, small-molecule microarray, fluorescence 635/667, stem cell growth factor project, primary screen (AID 1064); settings: higher = more signal;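 further: measures binding of the biotinylated anti-FSTL3 antibody to printed compounds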
[2] = binders from COS7 lysate, DM2A8 probe, primary screen, torsin A project, cell lysate, small-molecule microarray, fluorescence 635/667 (AID 1065); settings: higher = more signal, COS7 lysate expressing mutant human TOR1A
[3] = small molecules captured by biotinylated probe aFGF2 – biochemical, small-molecule microarray, fluorescence 635/667, stem cell growth factor project, primary screen (AID 1067); settings: higher = more signal;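 further: measures binding of biotinylated aFGF2 protein to printed compounds on slides; z-score merges feature fluorescence and signal-to-noise across triplicate slides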
[4] = small molecules captured by biotinylated probe aFGF10 – biochemical, small-molecule microarray, fluorescence 635/667, stem cell growth factor project, primary screen (AID 1071); settings: higher = more signal;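 further: score merges 667 nm spot intensity and signal to noise from triplicate slides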
[5] = target: Neurogenic locus notch homolog protein 2 (Homo sapiens) (UniProt Q04721); assay: small molecules binding Notch2 protein – biochemical, small-molecule microarray, 635 nm fluorescence, stem cell growth factors, primary screen (AID 1073); settings: higher = more signal
[6] = target: Pro-neuregulin-1, membrane-bound isoform (Homo sapiens) (UniProt Q02297); assay: small molecules binding neuregulin-1 protein – biochemical, small-molecule microarray, fluorescence 635/667, psychiatric disease protein project, primary screen (AID 1075); settings: NRG1 binding, 635 nm fluorescence, higher = more signal;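 further: score combines 667 nm spot fluorescence with signal to noise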
Sequence of Pro-neuregulin-1, membrane-bound isoform (Homo sapiens) (Q02297 whole entry, looked up, the tested form may be a part, canonical isoform): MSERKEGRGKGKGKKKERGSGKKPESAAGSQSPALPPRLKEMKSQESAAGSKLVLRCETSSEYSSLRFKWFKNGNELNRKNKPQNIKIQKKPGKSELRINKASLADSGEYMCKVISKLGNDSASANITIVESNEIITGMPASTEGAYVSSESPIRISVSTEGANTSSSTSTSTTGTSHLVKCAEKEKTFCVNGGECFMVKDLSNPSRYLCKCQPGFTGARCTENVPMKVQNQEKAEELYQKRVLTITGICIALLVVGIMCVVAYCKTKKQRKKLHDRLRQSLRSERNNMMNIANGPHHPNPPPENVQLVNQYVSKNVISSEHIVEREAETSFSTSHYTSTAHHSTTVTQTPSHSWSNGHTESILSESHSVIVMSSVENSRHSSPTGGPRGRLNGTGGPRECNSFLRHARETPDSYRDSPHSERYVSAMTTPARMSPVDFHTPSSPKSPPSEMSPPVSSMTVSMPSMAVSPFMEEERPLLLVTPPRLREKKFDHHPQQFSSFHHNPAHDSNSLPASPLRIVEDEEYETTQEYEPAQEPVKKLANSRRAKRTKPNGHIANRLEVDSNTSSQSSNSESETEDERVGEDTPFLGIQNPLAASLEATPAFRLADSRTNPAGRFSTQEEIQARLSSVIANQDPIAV

[7] = tested on: Neuregulin-1 EGF-like domain; assay: small molecules binding NRG1 EGF domain – biochemical, small-molecule microarray, 635 nm fluorescence, primary screen (AID 1081); settings: higher = more signal;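 further: binding of the protein to compounds printed on small-molecule microarray slides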
[8] = FRG1 expression reporter modulators in myotubes – cell-based, C2C12 myotubes, firefly/Renilla luciferase, luminescence, FRG1 inhibition for FSHD, primary screen (AID 1084); settings: FRG1 promoter luciferase, higher = more signal, called active from +8 up or from −8 down
[9] = small molecules captured by biotinylated probe aFST – biochemical, small-molecule microarray, fluorescence 635/667, stem cell growth factor project, primary screen (AID 1086); settings: higher = more signal;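 further: score merges 667 nm fluorescence with signal-to-noise of each printed compound spot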
[10] = binders of probe aHhip on microarray, primary screen, stem cell growth factor project, biochemical, small-molecule microarray, fluorescence 635/667 (AID 1087); settings: higher = more signal;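 further: score merges spot fluorescence at 667nm with spot signal to noise ratio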
[11] = tested on: PRMT1 (protein arginine N-methyltransferase 1); assay: small molecules binding arginine methyltransferase PRMT1 – biochemical, small-molecule microarray, 635 nm fluorescence, primary screen (AID 1088); settings: higher = more signal;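 further: binding of Prmt1 protein to compounds spotted on small-molecule microarray slides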
[12] = growth effects on S. cerevisiae YJM789 – YJM789 clinical isolate, OD600, 24 h, basal, primary screen (AID 1089); settings: higher = more signal, called active from +8 up or from −8 down;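 further: growth of clinical yeast isolate S. cerevisiae YJM 789 seeded 1000 cells per well; test concentration not given here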
[13] = S. pombe growth modifiers, basal conditions – strain 972, OD600, 24 h, no modulator, primary screen (AID 1090);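 further: basal condition with compound alone and no growth modifier present; test concentration not given here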; settings: S. pombe 972 growth, higher = more signal, called active from +8 up or from −8 down
[14] = budding yeast growth modifiers under rapamycin – strain BY4716, OD600, 96 h, primary screen (AID 1091); further: test concentration not given here; settings: S. cerevisiae BY4716 + rapamycin, higher = more signal, called active from +8 up or from −8 down
[15] = target: Torsin-1A-interacting protein 2 (Homo sapiens) (UniProt Q8NFQ8); assay: small molecules binding lysate-expressed LULL1 – cell lysate, human LULL1 lysate, 635/667 nm fluorescence, primary screen (AID 1092); settings: small-molecule microarray, hLULL1 lysate binding, 635 nm fluorescence; higher = more signal;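 further: probe is lysate of COS7 cells overexpressing human LULL1; score merges per-feature 667 nm fluorescence with signal-to-noise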
Sequence of Torsin-1A-interacting protein 2 (Homo sapiens) (Q8NFQ8 whole entry, looked up): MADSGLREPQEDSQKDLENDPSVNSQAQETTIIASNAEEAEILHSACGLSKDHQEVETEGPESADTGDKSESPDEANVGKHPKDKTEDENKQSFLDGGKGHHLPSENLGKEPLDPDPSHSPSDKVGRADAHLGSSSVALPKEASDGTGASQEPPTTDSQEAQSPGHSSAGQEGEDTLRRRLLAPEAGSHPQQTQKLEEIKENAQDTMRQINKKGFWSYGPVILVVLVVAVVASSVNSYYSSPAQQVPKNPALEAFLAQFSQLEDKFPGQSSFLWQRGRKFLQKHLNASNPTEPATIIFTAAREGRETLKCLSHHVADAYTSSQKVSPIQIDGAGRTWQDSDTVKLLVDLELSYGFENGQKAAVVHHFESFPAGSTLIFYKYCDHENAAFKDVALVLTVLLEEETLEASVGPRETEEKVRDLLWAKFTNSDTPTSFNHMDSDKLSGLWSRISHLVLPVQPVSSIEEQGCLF

[16] = optical density change of DRC41 E. coli – strain DRC41, OD650, 24 h, E. coli filamentation project, primary screen (AID 1093);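 further: MC1000 strain lacking acrAB efflux and sulA so SOS filamentation is blocked; test concentration not given here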; settings: E. coli DRC41 growth, higher = more signal, called active from +8 up or from −8 down
[17] = probe aLefty2 binding to arrayed compounds – biochemical, biotinylated probe, 635/667 nm fluorescence, primary screen (AID 1094); settings: small-molecule microarray, higher = more signal;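 further: score merges spot fluorescence near 667 nm with spot signal-to-noise ratio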
[18] = tested on: Noggin (protein binding on small-molecule microarray); assay: small molecules binding Noggin protein – biochemical, 635/667 nm fluorescence, primary screen (AID 1095); settings: 635 nm fluorescence, higher = more signal;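 further: score merges 667 nm feature fluorescence with signal to noise over triplicate slides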
[19] = target: Neurogenic locus notch homolog protein 3 (Homo sapiens) (UniProt Q9UM47); assay: small molecules binding NOTCH3 protein – biochemical, 635/667 nm fluorescence, primary screen (AID 1096); settings: small-molecule microarray, 635 nm fluorescence, higher = more signal
Sequence of Neurogenic locus notch homolog protein 3 (Homo sapiens) (Q9UM47 whole entry, looked up): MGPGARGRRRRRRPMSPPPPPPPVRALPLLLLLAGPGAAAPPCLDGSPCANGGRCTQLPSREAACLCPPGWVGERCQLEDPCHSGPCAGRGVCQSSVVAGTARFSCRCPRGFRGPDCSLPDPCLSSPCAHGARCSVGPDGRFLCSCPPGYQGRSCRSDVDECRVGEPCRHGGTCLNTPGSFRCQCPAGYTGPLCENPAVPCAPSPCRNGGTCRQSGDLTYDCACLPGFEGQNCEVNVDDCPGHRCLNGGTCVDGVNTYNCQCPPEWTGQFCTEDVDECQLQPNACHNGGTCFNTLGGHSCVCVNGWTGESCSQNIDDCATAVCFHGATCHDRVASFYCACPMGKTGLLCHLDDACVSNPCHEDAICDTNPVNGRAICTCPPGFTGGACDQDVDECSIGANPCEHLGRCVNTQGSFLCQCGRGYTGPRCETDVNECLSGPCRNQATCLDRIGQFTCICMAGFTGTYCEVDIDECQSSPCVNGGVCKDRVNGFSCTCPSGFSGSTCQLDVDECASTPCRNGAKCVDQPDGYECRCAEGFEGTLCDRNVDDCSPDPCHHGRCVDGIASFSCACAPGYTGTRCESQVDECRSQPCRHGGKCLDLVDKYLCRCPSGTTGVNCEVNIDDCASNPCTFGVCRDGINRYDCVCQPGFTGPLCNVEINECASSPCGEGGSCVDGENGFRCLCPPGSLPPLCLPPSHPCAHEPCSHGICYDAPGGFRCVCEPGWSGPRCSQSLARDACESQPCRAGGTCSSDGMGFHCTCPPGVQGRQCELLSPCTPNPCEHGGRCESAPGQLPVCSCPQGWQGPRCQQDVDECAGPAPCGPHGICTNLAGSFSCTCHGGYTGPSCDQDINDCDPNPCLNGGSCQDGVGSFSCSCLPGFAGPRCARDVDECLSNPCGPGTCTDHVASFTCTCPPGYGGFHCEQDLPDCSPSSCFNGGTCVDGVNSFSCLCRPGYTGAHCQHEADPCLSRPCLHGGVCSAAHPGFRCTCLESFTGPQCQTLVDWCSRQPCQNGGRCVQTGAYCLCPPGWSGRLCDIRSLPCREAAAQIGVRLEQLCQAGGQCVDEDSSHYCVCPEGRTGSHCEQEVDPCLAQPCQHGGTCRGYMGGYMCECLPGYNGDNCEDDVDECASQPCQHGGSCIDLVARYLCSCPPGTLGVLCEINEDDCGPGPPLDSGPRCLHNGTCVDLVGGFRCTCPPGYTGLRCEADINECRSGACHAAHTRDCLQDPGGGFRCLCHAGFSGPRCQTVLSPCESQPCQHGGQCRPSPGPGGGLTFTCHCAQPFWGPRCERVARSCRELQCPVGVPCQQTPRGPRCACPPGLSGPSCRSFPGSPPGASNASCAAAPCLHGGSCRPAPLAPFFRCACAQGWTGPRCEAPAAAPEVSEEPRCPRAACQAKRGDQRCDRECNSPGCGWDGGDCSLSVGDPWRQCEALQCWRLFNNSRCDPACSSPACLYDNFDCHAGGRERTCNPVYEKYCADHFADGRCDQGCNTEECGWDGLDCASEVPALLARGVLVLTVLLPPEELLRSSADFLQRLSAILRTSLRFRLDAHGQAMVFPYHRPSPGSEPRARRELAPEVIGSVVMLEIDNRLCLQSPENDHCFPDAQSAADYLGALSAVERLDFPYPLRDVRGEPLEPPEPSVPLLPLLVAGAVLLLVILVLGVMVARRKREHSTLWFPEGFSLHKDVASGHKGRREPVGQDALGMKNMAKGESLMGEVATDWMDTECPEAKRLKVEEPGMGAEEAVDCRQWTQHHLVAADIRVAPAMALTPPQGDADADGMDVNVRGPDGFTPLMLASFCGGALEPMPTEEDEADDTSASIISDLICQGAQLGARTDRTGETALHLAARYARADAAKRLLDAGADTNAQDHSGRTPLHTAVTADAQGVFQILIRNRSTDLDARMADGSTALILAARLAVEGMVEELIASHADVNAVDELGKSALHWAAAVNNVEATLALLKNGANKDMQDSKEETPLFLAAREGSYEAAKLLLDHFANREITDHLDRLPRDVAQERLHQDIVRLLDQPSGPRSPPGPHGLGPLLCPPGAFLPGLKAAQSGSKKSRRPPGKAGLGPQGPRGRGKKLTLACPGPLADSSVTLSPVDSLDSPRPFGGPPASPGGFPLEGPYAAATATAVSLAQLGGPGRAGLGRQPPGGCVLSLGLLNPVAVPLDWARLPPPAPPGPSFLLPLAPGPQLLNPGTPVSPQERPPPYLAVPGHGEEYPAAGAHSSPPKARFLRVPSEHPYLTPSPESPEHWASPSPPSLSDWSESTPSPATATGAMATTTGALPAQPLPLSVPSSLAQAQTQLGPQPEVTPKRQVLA

[20] = probe aEGFR binding to arrayed compounds – biochemical, biotinylated probe, 635/667 nm fluorescence, primary screen (AID 1097); settings: small-molecule microarray, higher = more signal;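 further: probe is a biotinylated anti-EGFR antibody binding compounds printed on slides; score combines fluorescence near 667 nm and signal to noise of each spot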

| SMILES | composite z-score [1] | composite z-score [2] | composite z-score [3] | composite z-score [4] | composite z-score [5] | composite z-score [6] | composite z-score [7] | z-score [8] | composite z-score [9] | composite z-score [10] | composite z-score [11] | z-score [12] | z-score [13] | z-score [14] | composite z-score [15] | z-score [16] | composite z-score [17] | composite z-score [18] | composite z-score [19] | composite z-score [20] |
| --- | --- | --- | --- | --- | --- | --- | --- | --- | --- | --- | --- | --- | --- | --- | --- | --- | --- | --- | --- | --- |
| NC(=O)N1C(=O)C2C(C1=O)C1C=C(CCCO)C2C(c2cccs2)N1Cc1cccc(OC(F)(F)F)c1 (stereo not given) | -0.206 | 0.118 | -0.0715 | 0.354 | 0.009 | 1.03 | 0.753 | -1.02 (inactive) | 0.0646 | -0.0994 | 1.2 | -0.367 (inactive) | -1.7 (inactive) | -0.967 (inactive) | 1.77 | 0.56 (inactive) | -0.123 | 0.329 | 0.511 | 0.0625 |
| COc1ccc([Si](C)(C)[C@H]2[C@H](CC(=O)N(CCO)Cc3ccccc3)O[C@@]3(C(=O)N(Cc4cccc(N5CCOC5=O)c4)c4ccccc43)[C@@H]2C)cc1 | -0.243 | 0.635 | -0.0737 | 0.171 | 0.0078 | 1.2 | 0.974 | -0.551 (inactive) | -0.0174 | 0.176 | 1.56 | -0.0337 (inactive) | -0.166 (inactive) | 3.02 (inactive) | 1.35 | 1.17 (inactive) | -0.0724 | 0.722 | 0.403 | -0.167 |
| COCCOC(=O)N1C(=O)[C@@]2(c3cc(C#CCCO)ccc31)[C@H](c1ccccc1OCCO)N1[C@H](c3ccccc3)[C@H](c3ccccc3)OC(=O)[C@H]1[C@@H]2C(=O)Nc1nc2ccccc2s1 | 0.406 | 1.13 | -0.0066 | 0.662 | 1.42 | 1.51 | 1.31 | 1.47 (inactive) | 0.617 | -0.254 | 1.55 | 0.97 (inactive) | 1.42 (inactive) | 2.76 (inactive) | 2.45 | 0.0879 (inactive) | -0.0063 | 1.1 | 1.06 | 0.113 |
| CN1C(=O)C2C=CC(C(O)C#Cc3ccccc3)N(Nc3ccccc3)C2C1=O (stereo not given) | 0.247 | 0.161 | 0.111 | 1.17 | 1.7 | 1.86 | 1.3 | 2.29 (inactive) | 1.71 | -0.0024 | 1.54 | 0.415 (inactive) | -1.18 (inactive) | 1 (inactive) | 3.4 | -0.672 (inactive) | 0.166 | 0.295 | 1.03 | 0.199 |
| COC(=O)C(CC#Cc1ccc2c(c1)[C@]1(C(=O)N2)[C@H](c2ccccc2OCCO)N2[C@H](c3ccccc3)[C@H](c3ccccc3)OC(=O)[C@H]2[C@@H]1C(=O)NC[C@H](O)c1ccccc1)C(=O)OC | -0.881 | 0.711 | -0.0307 | 0.767 | 0.982 | 1.36 | 1.25 | -1.42 (inactive) | -0.158 | -0.4 | 1.54 | 2.51 (inactive) | 1.32 (inactive) | 4.78 (inactive) | 3.25 | 0.282 (inactive) | -0.324 | 1.1 | 1.04 | -0.147 |
| O[C@@H](Cc1ccccc1)[C@@H](/C=C/C1CC1)N(CC#Cc1ccccc1)Cc1cccc(Cl)c1 | 1.39 | -0.393 | -0.129 | -1.06 | -1.32 | -0.34 | -0.162 | -0.976 (inactive) | -0.959 | -0.227 | -0.235 | 0.949 (inactive) | 0.322 (inactive) | -0.0243 (inactive) | -0.0561 | 1.37 (inactive) | 0.146 | -1.4 | -1.08 | -0.398 |
| Cc1ccc(S[C@]2(C(=O)NCC(F)(F)F)CC(=O)N(Cc3ccccc3)[C@@H]2c2ccc(CO)cc2I)cc1 | 0.512 | 0.156 | -0.0502 | 0.284 | 0.0341 | 1.82 | 0.923 | -0.646 (inactive) | 0.164 | -0.236 | 0.29 | -3.01 (inactive) | -2.23 (inactive) | 0.854 (inactive) | 1.62 | -0.161 (inactive) | 0.496 | -0.315 | 0.233 | -0.118 |
| C=CCC(OC(C)=O)[C@@H]1[C@@H](N(Cc2cc3ccccc3o2)C(=O)c2ccc(C)cc2)c2cc(OCCCO)ccc2N1C(=O)Cc1ccc(OC)cc1 (stereo not given in full) | -0.18 | 0.0811 | -0.0878 | -0.0177 | 0.0335 | -0.433 | -0.0742 | 0.443 (inactive) | 0.277 | -0.0645 | 0.23 | 0.0303 (inactive) | -0.841 (inactive) | -0.131 (inactive) | 0.692 | 1.21 (inactive) | 0.0761 | -0.0512 | 0.233 | -0.15 |
| COC(=O)Cn1c(C(=O)N(C)C)cc2c1C[C@H]1CN(C(=O)c3ccccc3)[C@@](Cc3ccc(F)cc3)(C(=O)OC)[C@@H]21 | 0.0501 | -0.152 | 0.154 | 1.24 | 1.65 | 0.88 | 1.13 | -0.438 (inactive) | 0.114 | -0.15 | -0.397 | 1.28 (inactive) | 1.42 (inactive) | 1.61 (inactive) | 2.81 | -0.581 (inactive) | 0.639 | -0.327 | 0.104 | 0.561 |
